# Assay outcomes as filed in PubChem.
# Rows were chosen to be rich in hits. Some 7.9% of all compounds tested hit in one or more screens of this group.
# KB-V1 cytotox = KB-V1 MDR subline cytotoxicity. KB-V1 MDR cells viability, CellTiter-Glo, 72 h. Potency, µM (titrated, usually from 46.1 µM), hits mostly cytotoxic. hit rate 3.4% among 400,000. AID 1347076; also: % is scaled to controls: 0 for no effect and ±100 for the full control effect; nearly all actives have a fitted effect of over 60% in size
#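 Potencies derive from concentration-effect curves fitted to normalized luminescence (CellTiter-Glo) of KB-V1 cells treated for 72 h at 37 degrees C in phenol-red-free DMEM containing 10% FBS.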
# SW480 rerep = induces DNA re-replication in SW480 colon adenocarcinoma cells | SW480 DNA re-replication, Hoechst DNA content imaging, 48 h | Potency, µM (doses to about 46.1 µM), without a hit: at the top dose re-replication activation, most hits filed as activators | hit rate 1.8% among 340,000; also: % of control where 0% means no effect; nearly all actives have a fitted effect of over 55% in size
#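 First, 250 cells per well were seeded. Next, compound or vehicle (23 nL) was pinned in, plates sat 48 hr at 37 C. Finally Hoechst was added for 40 min before fluorescence scanning.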
# HT1080NT lethal = kills 2HG-producing HT-1080-NT fibrosarcoma cells | HT-1080-NT fibrosarcoma viability, CellTiter-Glo ATP luminescence, 48 h | hit rate 1.6% among 360,000 | Potency, µM (highest dose often 46.1 µM), for the others: top-dose activity, negative = less viability, usual class: cytotoxic | AID 686970;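 also: NT is the 2HG producing partner of a matched IDH1 knockdown line; 0% = DMSO-treated cells and -100% = media-only wells without cells; nearly all actives have a fitted effect of over 55% in size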
#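 Luminescent CellTiter-Glo readout after 48 hours of compound exposure at 37 degrees C defined viability of HT-1080-NT cells. Activity was normalized to DMSO wells and cell-free media wells; concentration-response curves were fitted and assigned curve classes.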
# MCF10A rerep = induces DNA re-replication in MCF 10a normal breast cells. MCF 10A DNA re-replication, Hoechst nuclear intensity, 48 h. Potency, µM (highest dose often 46.1 µM), without a hit: at the top dose activity, positive = re-replication, hits mostly activators. hit rate 2.9% among 350,000. AID 624296; also: % of control where 0% means no effect; nearly all actives have a fitted effect of over 50% in size
# KB-3-1 cytotox = KB-3-1 parental cell cytotoxicity | KB-3-1 viability, CellTiter-Glo ATP luminescence, 72 h | Potency, µM (series often up to 46.1 µM), usual class: cytotoxic | hit rate 1.4% among 400,000 | AID 1347075; also: % is scaled to controls: 0 for no effect and ±100 for the full control effect; nearly all actives have a fitted effect of over 60% in size
#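 72 h, 37 °C compound treatment of KB-3-1 parental cells; CellTiter-Glo added, 10 min, luminescence read. Data corrected against DMSO-only plates and normalized before curve fitting.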
# HT1080 IDH1KD tx = HT-1080 IDH1 knockdown cell toxicity (counter line); HT-1080 IDH1 knockdown viability, ATP luminescence, 48 h; Potency, µM (highest dose often 46.1 µM), without a hit: at the highest dose activity, negative = toxicity, hits mostly cytotoxic; hit rate 2% among 360,000;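 also: 0% = DMSO wells and -100% = cell-free medium wells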
#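 Cytotoxicity counter-line: IDH1KD HT-1080, 48 h, CellTiter-Glo. Curves classed by r2, magnitude and activity.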
# Active calls of the source: *; i = inactive; ? = inconclusive; . = not tested or not shown; ! = a repeat was not active; [ ] = dose if it differs, or a comment. Calls follow the shape of the dose curve; as a rule, active = well fitted curve in the direction sought with a large enough effect; inconclusive = small, poorly fitted or top-dose-only effect, or another doubt; inactive = no such curve, though single readings can be large; an effect the other way counts as inactive or inconclusive. Potency is read from the fitted curve at half-maximal effect.
SMILES,KB-V1 cytotox,SW480 rerep,HT1080NT lethal,MCF10A rerep,KB-3-1 cytotox,HT1080 IDH1KD tx
CCc1c(C)nc2nncn2c1Nc1ccc(C)c(F)c1,?,.,.,.,i,.
COc1cc2c(cc1OC)C(C)N(C(=O)c1cc3c(s1)-c1c(C)cccc1OC3)CC2 (stereo not given),i,-0.1%,-16.5%,16.4µM*,i,?
Cc1cc(C)n(-c2cc(C(C)(C)C)nc3c(-c4ccc(Cl)cc4)cnn23)n1,i,?,?,23.1µM*,i,?
COc1cc2c(cc1OC)C1(CCCC1)CNC2c1ccc([N+](=O)[O-])cc1 (stereo not given),i,23.1µM*,-24.9%,-32.9%,i,-17.9%
CC(=O)O[C@H]1C(=O)[C@@]2(C)[C@H]([C@H](OC(=O)c3ccccc3)[C@]3(O)C[C@H](OC(=O)[C@H](O)[C@@H](NC(=O)c4ccccc4)c4ccccc4)C(C)=C1C3(C)C)[C@]1(OC(C)=O)CO[C@@H]1C[C@@H]2O,13µM*!,2.59µM*,?,?,0.0461µM*!,0.0082µM*
O=C(CNC(=O)c1ccc2c(c1)OCO2)N/N=C/c1cc(Br)ccc1O,i,4.11µM*,?,7.0%,?,11.6µM*
O=C1NC2(CCC3(CC2)OCCO3)NN1c1ccc(Cl)cc1,i,?,?,?,?,6.51µM*
Cc1[nH]c2ccccc2c1/C=N/NC(=O)c1cc(-c2ccccc2)n[nH]1,i,-19.3%,14.6µM*,0.0%,i,14.6µM*
COc1ccc(NC(=O)CCCSc2ccccc2)cc1S(N)(=O)=O,i,0.4%,0.6%,2.1%,i,-0.1%
COc1ccc(C(=O)Nc2ccccc2C(=O)Nc2cc(C)ccn2)cc1,?,46.6%,?,?,?,?
CCC(c1nnnn1-c1c(C)cccc1C)N1CCN(c2ccccn2)CC1 (stereo not given),?,.,-21.4%,.,i,-16.6%
CN1/C(=C\C=N\O)C(C)(C)c2ccccc21,i,5.4%,6.8%,16.4%,i,19.6%
Cc1ccc(-c2cn3c(n2)sc2cc(C(=O)NCCCN4CCCCCC4)ccc23)cc1,i,.,.,.,i,.
CC1CC(C)CN(c2cc3c(cc2[N+](=O)[O-])C(=O)N(c2ccccc2)C3=O)C1 (stereo not given),i,-6.1%,21.3%,2.5%,i,18.9%
O=C(CSc1nncn1-c1ccccc1)Nc1cc(Cl)cc(Cl)c1,i,-2.6%,5.0%,0.4%,i,10.8%
COc1cccc(-c2nnc(NC(=O)c3cccc(F)c3)o2)c1,?,20.9%,-4.4%,23.1µM*,i,-9.1%
C=CCOc1c(Cl)cc(C(=S)N2CCCC2)cc1OCC,9.2µM*,?,?,11.6µM*,6.51µM*,9.2µM*
Cc1ccc(Cl)cc1-n1ncc2c(Nc3cccc(C)c3C)ncnc21,?,.,.,.,i,.
Nc1c(C(=O)c2ccc(F)cc2)oc2ccccc12,i,16.5%,-4.2%,7.31µM*,?,-5.0%
O=C(NCCNc1ccc([N+](=O)[O-])cc1)c1cccc(Br)c1,i,2.0%,0.9%,13.9%,i,12.8%
Cc1ccc(-c2nn(-c3ccc(F)cc3)c3c2cnc2cc(F)c(F)cc23)cc1,i,.,.,.,i,.
CCN1CCN(Cc2ccc(NC(=O)c3cc(NC(=O)c4ccc5n[nH]nc5c4)cc(OC)c3)cc2C(F)(F)F)CC1,i,-3.3%[9.22 µM],0.7%,7.2%,i,10.8%
COc1cc2c(cc1OC)[C@H](C)N(C(=O)NCc1ccccc1)CC2,?,?,?,?,?,20.6µM*
CCN1C(Nc2ccccc2)=NC[C@@H]1Cc1ccccc1,?,-4.3%,9.8%,4.0%,i,9.9%
C=CCNc1ncnc2c1ncn2C1OC(CO)C(O)C1O (stereo not given),i,?,9.2µM*,?,i,18.4µM*
SMILES,KB-V1 cytotox,SW480 rerep,HT1080NT lethal,MCF10A rerep,KB-3-1 cytotox,HT1080 IDH1KD tx
COCCNC(=O)c1onc(CCl)c1C(=O)OC,i,?,2.9%,8.4%,i,-0.6%
COc1ccc(C2CC(O)(c3ccccc3)Oc3cc(OC)cc(OC)c32)cc1 (stereo not given),i,-3.8%,-5.4%,20.6µM*,?,-1.4%
Cc1occc1-c1nnc(SC(C)C(=O)Nc2ccccc2F)o1 (stereo not given),10.3µM*,-8.7%,?,-0.7%,?,?
Cc1cc(C)c(NC(=O)CSc2nc3ccc(NC(=O)CSc4nnnn4Cc4ccccc4)cc3s2)c(C)c1,6.51µM*,-3.0%,-25.4%,18.7%,i,6.9%
CCN(CC)C(=O)[C@H]1C[C@H](CC(=O)NCC23CC4CC(CC(C4)C2)C3)C(=O)N2CCc3c([nH]c4ccc(Cl)cc34)[C@]12C,?,14.6µM*,-1.2%,3.2%,i,1.2%
Cc1ccc(C(C(=O)NC2CCCCC2)N(C(=O)Cc2c[nH]c3ccccc23)c2ccccc2)o1 (stereo not given),4.11µM*,13.8%,?,?,18.4µM*,-24.8%
O=C(N/N=C/c1cc(Cl)ccc1O)c1cccnc1,i,1.3µM*,?,?,?,?
CCCc1c(C(=O)N/N=C/c2c[nH]c3ccccc23)nnn1-c1nonc1N,i,.,-2.2%,.,i,2.0%
Cc1cc2nnc(SCC(=O)NCc3cccs3)n2c2ccccc12,i,-7.5%,13.3%,8.2%,i,11.4%
COc1ccccc1NC(=O)Cn1c(=O)oc2cc(S(=O)(=O)NCc3ccccc3)ccc21,i,.,.,.,i,.
O=C(NCc1ccco1)c1cc(-c2ccc3c(c2)OCO3)on1,i,2.2%,2.24µM*,6.0%,i,?
CCOc1cc(NC(=O)c2ccco2)c(OCC)cc1NC(=O)COc1ccccc1C,?,10.2%,6.4%,2.06µM*,14.6µM*,2.1%
COc1ccc(-c2nnc(SCC(=O)Oc3cc(C)ccc3C)o2)cc1,i,.,.,.,i,.
Cc1sc2nc(SCC(=O)C(C)(C)C)n(Cc3ccco3)c(=O)c2c1C,2.59µM*,5.8µM*,7.08µM*,5.8µM*,?,6.31µM*
CC1(C)CC(=O)C=C(NCc2ccccc2)C1,i,1.6%,0.9%,-29.2%,i,0.0%
Cc1c(Cl)cccc1-n1ncc(C(=O)Nc2ccc(Br)cc2F)c1C1CCNCC1,i,.,.,.,i,.
Cc1cccc(C(=O)NC(C(=O)Nc2ccccc2N2CCOCC2)C(C)C)c1 (stereo not given),i,16.0%,1.4%,-2.1%,i,-10.5%
